Results taken from PubChem BioAssay (NCATS).
Records with an inconclusive call do not appear. A number with no mark means an inactive call. Active and inactive are the calls of the source. Calls follow the shape of the dose curve; as a rule, active = well fitted cell-killing curve with a large enough effect; inconclusive = small, poorly fitted or top-dose-only effect, or effect the other way; inactive = no such curve, though single readings can be large or run the other way.

Assays:
[1] = Viability qHTS for spleen associated tyrosine kinase inhibitor (SYKi) naive MV4-11 cells (AID 1963823); also: nearly all actives have a fitted effect of over 40% in size
Summary of the method: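 qHTS, SYK inhibitor-naive MV4-11; 500 cells/well; 72 hr compound exposure, 37 C; CellTiter-Glo added, 10 min RT; luminescence read.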

[2] = Viability qHTS for spleen associated tyrosine kinase inhibitor (SYKi) drug resistant MV4-11 cells (AID 1963824); also: nearly all actives have a fitted effect of over 35% in size
Summary of the method: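 CellTiter-Glo luminescence, read 10 min after reagent addition, reports viability after a 72 hr compound exposure. Cells are an MV4-11 line made resistant to SYK inhibition, seeded at 500 per well onto compound-containing plates.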
Potency is read from the fitted curve at half-maximal effect.

SMILES	Potency [1]	Potency [2]	viability (% of control) [1]	viability, % of control [2]
CCC1CC2C(C)=CC3CCCCC3C2(C)C2(OC(=O)C(C)(O)OC2=O)O1 (stereo not drawn)	12.8 µM (active)	10.1 µM (active)	–	–
C[C@@H]1C[C@@H]2O[C@H]2/C=C\C=C\C(=O)Cc2c(Cl)c(O)cc(O)c2C(=O)O1	0.0404 µM (active)	0.064 µM (active)	–	–
CC(C)C1=CCC(C)(O)C(OC2OC(CO)C(O)C(O)C2O)C1 (stereo not drawn)	inactive	inactive	–	–
C=C[C@@]12COC(=O)C(=C)[C@@H]1[C@@H](O)[C@H](C(=C)C(=O)OC)[C@@H](O)C2	inactive	inactive	–	–
CC1(C)CC[C@@]2(C(=O)O[C@@H]3O[C@H](CO)[C@@H](O)[C@H](O)[C@H]3O)C(C1)C1=CCC3[C@@]4(C)CC[C@@H](O[C@@H]5O[C@H](C(=O)O)[C@@H](O[C@@H]6OC[C@@H](O)[C@H](O)[C@H]6O)[C@H](O[C@@H]6OC[C@](O)(CO)[C@H]6O)[C@H]5O)C(C)(C)C4CC[C@@]3(C)[C@]1(C)C[C@H]2O (stereo partly drawn)	–	–	11.6% [at 9.25 µM]	12% [at 9.25 µM]
O=C(/C=C/c1ccc(O)c(O)c1)OC[C@H]1O[C@@H](OC2CCCCC2O)[C@H](O)[C@@H](O)[C@@H]1O (stereo partly drawn)	inactive	inactive	–	–
OC1C=C2C3CN(Cc4cc5c(cc43)OCO5)C2CC1O (stereo not drawn)	5.17 µM (active)	5.17 µM (active)	–	–
COc1cc2c(NC3CCN(C(C)C)CC3)nc(N3CCC(F)(F)CC3)nc2cc1OCCCN1CCCC1	5.17 µM (active)	2.91 µM (active)	–	–
Cn1cc(Nc2cnccc2C(=O)O)c2cccnc21	inactive	inactive	–	–
